Experimental data as given in PubChem BioAssay (NCATS).
Results filed as inconclusive are left out. Activity calls are given as the source filed them. Calls come from the whole dose curve.

These compounds were tested against Atrial natriuretic peptide receptor 1 (Homo sapiens) (UniProt P16066) (assay: Natriuretic polypeptide receptor (hNpr1) antagonism - Pilot screen (AID 1347049)). Conditions: hNpr1 cells, antagonist mode cGMP read-out; series mostly up to 57.5 µM; activity change, negative = inhibition: at the top concentration.
Procedure: In order to identify small molecular compounds that inhibit the hNpr1 receptor we developed a high-throughput assay to measure inhibition of the guanylate cyclase activity of the receptor. cGMP production was measured using a circular permutated Firefly luciferase (FLuc) enzyme functionally linked to the cGMP binding domain of human phosphodiesterase 5 (GloSensor technology pGS-40F, (Fan, F. et al. 2008). The cGMP-sensor was expressed in human embryonic kidney 293 (HEK-293) cells and FLuc activity was measured after stimulation with hNrp agonist peptide. hNrp agonists activates the receptor's associated guanylyl cyclase (GC) domain producing cGMP which then binds to the GloSensor resulting in FLuc activation, the enzymatic activity of which can be measured as bioluminescence with addition of luciferin substrate.
F. Fan, B. F. Binkowski, B. L. Butler, P. F. Stecha, M. K. Lewis, K. V. Wood, Novel genetically encoded biosensors using firefly luciferase. ACS Chem Biol 3, 346-351 (2008).
This assay was initially piloted by testing with a small diversity library of compounds with known pharmacological activity.
PROTOCOL TABLES (as described by Inglese J, Shamu CE and Guy RK. 2007)
SEQUENCE No. (e.g., 1, 2, 3, etc.); […] (e.g., Cells, Incubation, Reagent, etc.); VALUE and DESCRIPTION.
1. Cells. Seed 1500 HEK293 cGMP-sensor cells expressing hNpr1 per well in 4uL into Greiner 1536-well white/solid bottom high base, tissue culture-treated plates.
2. Incubation. Incubate plated cells at 37C in 5% CO2, 95% RH overnight.
3. Reagent. Add 1uL per well GloSensor reagent from Promega (2% final concentration) or CO2 independent media vehicle control to respective columns of Greiner 1536-well plates.
4. Incubation. Incubate plated cells at room temperature for 2 h, protect from light.
5. Compounds. Library compounds and A-71915 control added at 23 nL per well, transferred by Pin Tool.
6. Incubation. Incubate plated cells for 30 min. at room temperature, protect from light.
7. Detector. GloSensor baseline pre-read luminescence measured using CCD-based camera (Viewlux).
8. Compound. Add 1uL of hNppA peptide to 0.1 nM final concentration to stimulate hNpr1 or CO2 independent media as vehicle control.
9. Incubation. Incubate treated cells at room temperature for 20 min., protect from light.
10. Detector. GloSensor post-hNppA luminescence measured using CCD-based camera (Viewlux).
NOTES (numbers refer to Sequence numbers above)
1. HEK293 cells expressing hNpr1 and GIP/pGS-40F grown to 85-95% confluence (48-72 h) in T175 culture flasks (CO2 independent media supplemented with 10% FBS, 1% Pen/Strep antibiotics and 1 ug/mL puromycin). Trypsinize and harvest cells from T175 culture flasks and filter through 40 um cell strainer. Cells counted with Invitrogen Countess (30,000,000 - 50,000,000 cells/flask). Cells diluted to a final concentration of 375 cells/uL in CO2 independent media and a Millipore multidrop used to dispense 1500 cells per well (4uL/well) into 9 x 1536-well Greiner White/Solid bottom, high base tissue-culture treated (TC) plates and one Aurora 1536-well Black/Clear bottom, low base, TC plate (for visual inspection of cell health throughout the duration of the assay).
2. Cells incubated overnight at ambient temperature, 24 h. at 37C in 95% RH incubator protected from light, covered with metal lid with gas-exchange holes.
3. Prepare GloSensor Reagent (Promega): Reconstitute GloSensor luciferase substrate by adding 8.2mL Hepes buffer to 250mg substrate, mix well, protect from light and stored at -80C. Prepare a fresh 12% GloSensor solution in CO2 independent supplemented plating media (see above). Mix well and store at ambient temperature, protected from light. 1uL 12% GloSensor Luciferase Reagent added (2% final concentration) to respective columns of 9 x 1536-well Greiner plate with BioRaptr, 1uL CO2 independent plating media added to respective columns as vehicle control with BioRaptr.
4. […]
% is set by controls: 0 for no effect and ±100 for the full control effect; potency is the fitted concentration of half-maximal effect.

Sequence of Atrial natriuretic peptide receptor 1 (Homo sapiens) (P16066 whole entry, looked up, the tested form may be a part): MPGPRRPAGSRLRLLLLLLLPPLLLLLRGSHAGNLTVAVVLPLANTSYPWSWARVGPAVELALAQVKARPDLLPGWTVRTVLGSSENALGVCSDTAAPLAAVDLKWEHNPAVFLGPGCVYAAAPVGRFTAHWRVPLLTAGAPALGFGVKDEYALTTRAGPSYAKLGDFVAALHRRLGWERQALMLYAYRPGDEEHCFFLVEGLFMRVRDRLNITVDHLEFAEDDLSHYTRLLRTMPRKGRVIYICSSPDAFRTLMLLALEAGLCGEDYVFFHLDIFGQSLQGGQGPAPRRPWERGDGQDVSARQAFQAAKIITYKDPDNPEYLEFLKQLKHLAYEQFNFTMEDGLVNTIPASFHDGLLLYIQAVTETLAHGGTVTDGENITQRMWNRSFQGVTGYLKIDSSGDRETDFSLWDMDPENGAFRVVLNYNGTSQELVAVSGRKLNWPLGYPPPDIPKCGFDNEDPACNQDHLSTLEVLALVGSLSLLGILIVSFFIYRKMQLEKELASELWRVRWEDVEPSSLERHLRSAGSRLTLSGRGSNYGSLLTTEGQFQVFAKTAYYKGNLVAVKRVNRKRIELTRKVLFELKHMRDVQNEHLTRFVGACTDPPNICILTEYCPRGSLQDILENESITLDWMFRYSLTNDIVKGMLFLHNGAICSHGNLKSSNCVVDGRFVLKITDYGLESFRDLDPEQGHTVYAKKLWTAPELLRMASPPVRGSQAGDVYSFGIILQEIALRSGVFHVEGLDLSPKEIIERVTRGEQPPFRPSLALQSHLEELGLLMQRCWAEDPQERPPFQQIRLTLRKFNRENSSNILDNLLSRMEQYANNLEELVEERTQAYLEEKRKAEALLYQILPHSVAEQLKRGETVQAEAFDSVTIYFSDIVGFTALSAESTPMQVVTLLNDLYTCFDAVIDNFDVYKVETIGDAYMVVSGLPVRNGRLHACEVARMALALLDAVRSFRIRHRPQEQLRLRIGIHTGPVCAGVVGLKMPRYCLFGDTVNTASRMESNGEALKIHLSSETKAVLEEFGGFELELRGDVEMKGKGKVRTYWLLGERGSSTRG

Compound	activity change, negative = inhibition	Potency
Clc1ccc2c(c1)N=C(N1CCNCC1)c1ccccc1N2	-9.08% (inactive)	–
NC(N)=NCCCCN=C(N)N	3.97% (inactive)	–
COc1ccccc1N1CCN(CCN2C(=O)CC3(CCCC3)CC2=O)CC1	5.24% (inactive)	–
Nc1ncnc2n[nH]c(Nc3ccc(F)cc3)c12	-5.04% (inactive)	–
Brc1ccc([C@H]2CN3CCSC3=N2)cc1	-7.96% (inactive)	–
O=C1NC(c2cccc([N+](=O)[O-])c2)=CCN1c1ccccc1O	24.2% (inactive)	–
Cc1nn(-c2ccccc2)c(C)c1/C=N/N1CCN(Cc2ccccc2)CC1	0.887% (inactive)	–
COc1cccc2c1[C@@H]1CN(CCCCn3c(=O)[nH]c4c(sc5ncc(-c6ccccc6)nc54)c3=O)C[C@@H]1CO2	-3.31% (inactive)	–
C[N+](C)(C)CCO	11% (inactive)	–
CC(C)N(CCC(=O)c1ccc2ccccc2c1)Cc1ccccc1	–	13.5 µM (active)
N[C@@H](Cn1ccc(=O)c(O)c1)C(=O)O	12.2% (inactive)	–
CN(C)c1cc2c(Nc3ccc4c(cnn4Cc4ccccc4)c3)ncnc2cn1	-17.7% (inactive)	–
Cn1cnc2c(NCc3ccccc3)nc(NCCO)nc21	2.48% (inactive)	–
CCN(CC)CCNC(=O)c1ccc(NS(C)(=O)=O)cc1	11.4% (inactive)	–
COC(=O)C1=CO[C@@H](O)[C@@H]2C(CO)=CC[C@H]12	-2.91% (inactive)	–
O=[N+]([O-])c1ccc(-c2nc(-c3ccc(F)cc3)c(-c3ccncc3)[nH]2)cc1	-7% (inactive)	–
